MsrA act = bovine methionine sulfoxide reductase A activation; purified bovine MsrA, absorbance read-out; activation, % at 10.6 µM; hit rate 0.3% among 360,000; in the data active = activation above about 7.5%;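 also: 0% = vehicle and 100% = reference activator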
PKA-R2B act = activates the human PKA-R2B holoenzyme complex; P22694+P31323; hit rate 0.079% among 340,000; PKA-R2B holoenzyme dissociation, Cy5-IP20 fluorescence polarization; R2B truncated from residue 108, S112A mutant; 0% DMSO only, 100% 113 µM cGMP; activation, % at 11.4 µM;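 active = activation above a cutoff set at the mean over all compounds plus 3 SD, cut at about 18% in these data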;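 also: higher means more holoenzyme dissociation and a rise in polarization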
Target sequence (P31323 whole entry, looked up, other chains not shown, the tested form may be a part): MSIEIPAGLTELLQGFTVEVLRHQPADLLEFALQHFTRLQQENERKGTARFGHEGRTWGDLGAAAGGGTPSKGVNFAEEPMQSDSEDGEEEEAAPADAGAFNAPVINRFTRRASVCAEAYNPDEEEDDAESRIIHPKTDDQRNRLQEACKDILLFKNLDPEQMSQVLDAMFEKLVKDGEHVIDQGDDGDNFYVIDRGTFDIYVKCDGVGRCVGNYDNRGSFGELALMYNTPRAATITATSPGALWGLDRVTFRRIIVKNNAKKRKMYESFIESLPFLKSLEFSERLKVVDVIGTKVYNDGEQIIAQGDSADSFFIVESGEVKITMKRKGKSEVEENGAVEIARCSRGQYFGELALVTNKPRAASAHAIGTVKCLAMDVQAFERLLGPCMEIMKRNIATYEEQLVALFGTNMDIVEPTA
MsrA inh = inhibits bovine methionine sulfoxide reductase A; AID 651718; inhibition, % at 15.5 µM; hit rate 0.75% among 360,000; purified bovine MsrA, absorbance read-out;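 also: 0% = vehicle wells with enzyme and 100% = reference inhibitor wells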
PKA-R1A activ = PKA-R1A complex activation. P00514+P68181. PKA-R1A dissociation, Cy5-IP20 fluorescence polarization; scaled: DMSO 0%, 113 µM cGMP 100%. activation, % at 11.4 µM. hit rate 0.083% among 340,000. AID 504707;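 active = percent activation above the mean of all tested compounds plus 3 SD, cut at about 19% in these data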;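 also: higher means more PKAc released from R1A so a rise in polarization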
SUMO Mot1 rescue = inhibitors of SUMOylation pathway: yeast Mot1-301 growth rescue. hit rate 1% among 320,000. S. cerevisiae Mot1-301 growth rescue, ATP luminescence, 38.5C; percent above DMSO median, 100 means doubled. growth rescue, % at 18.8 µM;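 active = every valid replicate shows activation above 250% relative to neutral control wells; inactive = the rest, any valid replicate at or below 250%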;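 also: OY570 slx delta 5 strain wells were the positive control but not used for scaling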
MsrA conf = confirmation of bovine MsrA inhibitors; shares compounds with MsrA inh; purified bovine MsrA, absorbance read-out; inhibition, % at 15.5 µM; hit rate 41% among 2,300;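 also: coupled to thioredoxin reductase with NADPH and selenocystamine and DMSO as substrate; 0% = vehicle only and 100% = full effect of reference inhibitor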
An asterisk follows results filed as active; . = no result shown. Sampled rows, rich in hits. Any-hit rate of the full collection: about 2%. Rule as the data show it, unless noted: active = inhibition above about 4.5%; inactive = the rest.

SMILES | MsrA act | PKA-R2B act | MsrA inh | PKA-R1A activ | SUMO Mot1 rescue | MsrA conf
Cc1cc(=O)[nH]c2c(C)cc(S(=O)(=O)Nc3ccc(O)cc3)cc12 | -2 | -15 | 9.2* | -11 | -1 | 4.7*
COc1cc(C(=O)C(=O)c2ccc(O)c(OC)c2)ccc1O | -4 | -3 | 6.4* | -7 | 247 | 4
Nc1[nH]c(N=NC(=O)c2ccccc2)c2ccccc12 | -8 | 9 | -1 | -3 | -13 | .
Cn1cnc([N+](=O)[O-])c1S(=O)(=O)Oc1ccc(Cl)cc1 | -1 | -15 | 23* | -6 | . | 13*
CCOc1ccc(/C=C/C2=NNC(=O)CC2)cc1 | -5 | -5 | 6.7* | -2 | -5 | 3
CCCCc1c(-c2ccccc2OC)ncn1Cc1c(F)cccc1F | . | . | 0 | . | . | .
O=C(O)CC/C(=N\Nc1ccc(S(=O)(=O)N2CCCC2)cc1[N+](=O)[O-])c1cccs1 | -4 | 4 | 4.8* | 3 | . | 5
CC(C)c1[nH]nc2c1C(c1ccc(Br)cc1)NC2=O (stereo not given) | . | . | -1 | . | . | .
COc1cc(-c2c(C#N)c(N)nc3[nH]c(=S)[nH]c(=O)c23)ccc1O | 0 | 7 | 5.0* | -4 | 305 | 4
O=C(NCCN1CCOCC1)c1ccc(=O)oc1 | -6 | 10 | 5.4* | -6 | 238 | 4
O=C(NCc1ccc(Cl)c(Cl)c1)c1cc(C2CCCCN2C(=O)c2ccccc2)on1 (stereo not given) | -2 | . | -2 | . | . | .
CSc1ccc(SC2CN(Cc3ccc(C)cc3)S(=O)(=O)C2)cc1 (stereo not given) | . | . | 1 | . | . | .
O=S(=O)(c1cccc2nsnc12)N1CCN(C/C=C/c2ccccc2)CC1 | -2 | -4 | 0 | -3 | 185 | .
COc1cccc2cc(-c3cc(=O)oc4ccc(O)cc34)oc12 | 0 | -5 | 17* | -6 | -18 | 13*
O=S1(=O)CCC(N(N=Cc2ccco2)c2ccccc2)C1 (stereo not given) | . | . | 1 | . | . | .
O=C1OC(c2ccco2)=N/C1=C\c1ccc(-c2cccc(C(F)(F)F)c2)o1 | -2 | -8 | 5.6* | 0 | 21 | 2
CN(Cc1ccccc1)C(=O)c1ccc2sc([C@@H]3O[C@H](CO)[C@H](O)[C@H](O)[C@H]3O)nc2c1 | -2 | . | 0 | . | . | .
CCOC(=O)C1=C(C(=O)OCC)C2N(Cc3ccc(Br)cc3)c3ccccc3[C@@]23C[C@@H](C(=O)OC)N(S(=O)(=O)c2ccc(OC)cc2)C3=N1 (stereo not given in full) | . | . | 0 | . | . | .
NS(=O)(=O)c1ccc(N/N=C/c2ccc(O)c(O)c2O)c([N+](=O)[O-])c1 | -8 | -6 | 2 | 4 | . | .
CCCCOc1ccc(C(=O)N/C(=C/C=C/c2ccccc2)C(=O)NC)cc1 | -13 | -7 | 3 | -4 | -5 | .
N#C/C(=C\c1ccco1)C(=O)Nc1cccc2ncccc12 | -6 | -1 | 6.0* | -2 | 167 | 5.3*
CCCCCCCCN1C(=O)[C@@H](CC(=O)NCC2CCCCC2)C[C@@]2(C(=O)OC)C1=C[C@H](C1CCCC1)O[C@@H]2C | . | . | 0 | . | . | .
Cc1cccc(NC(=O)/C=C/c2cccs2)n1 | -1 | 7 | 5.0* | -11 | -7 | 3
C(=N\n1cnnc1)/c1nc2ccccc2[nH]1 | -3 | -21 | 4.9* | -4 | 0 | 2
CCOC(=O)c1c(Nc2ccc(OC)cc2)n[nH]c1C | . | . | 1 | . | . | .
SMILES | MsrA act | PKA-R2B act | MsrA inh | PKA-R1A activ | SUMO Mot1 rescue | MsrA conf
COc1ccc2c(c1)[C@@H](NC(=O)c1ccncc1)[C@H](C)[C@H]2c1ccccc1 | . | . | -1 | . | . | .
CCCCNC(=O)c1nc(C2CCN(S(=O)(=O)c3ccc(OC(F)(F)F)cc3)CC2)oc1-c1ccccc1 | . | . | 0 | . | . | .
O=c1oc2ccccc2c(NCc2ccccc2F)c1[N+](=O)[O-] | -8 | 0 | 8.8* | -5 | -7 | 7.2*
COc1cccc(-c2c(C(=O)N/N=C/c3ccco3)nnn2-c2nonc2N)c1 | -6 | -2 | 4.9* | 2 | -12 | 1
CCC(NC(=O)Cc1c(C)c2cc3c(cc2oc1=O)OC(C)(C)CC3)C(=O)O (stereo not given) | 0 | 2 | 5.2* | 2 | -17 | 3
Cc1ccc(NC(=O)CN(C)C(=O)c2cc(C)on2)cc1 | -1 | -13 | -2 | 5 | -12 | .
O=Cc1cn(-c2ccccc2)nc1-c1ccc(F)cc1 | -2 | -3 | 12* | 2 | -11 | 8.3*
O=C(C(=O)N1CCC(CNS(=O)(=O)c2ccc(OC(F)(F)F)cc2)CC1)c1cc2ccccc2o1 | . | . | 2 | . | . | .

From PubChem BioAssay
